The text below walks through data of PubChem BioAssay (Tox21).

Unmarked numbers belong to inactive results. Results filed as inconclusive are left out. Active and inactive are the calls of the source. Unless noted, calls follow the shape of the dose curve; as a rule, active = well fitted curve in the direction sought with a large enough effect in the repeat runs; inconclusive = weak or mixed curves; inactive = no such curve, though single readings can be large; an effect the other way counts as inactive or inconclusive.

Test [1] in a line: qHTS RealTime-Glo MT Cell Viability Assay in HEK293 cells - 8 hour (AID 1224887). Also: nearly all actives have a fitted effect of over 50% in size. Also: potency is read from the fitted curve at half-maximal effect. The procedure, abridged: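 600 HEK293 cells per well, dispensed already mixed with RealTime-Glo MT reagents. Compound dosing came 5 h later. The same wells were read for luminescence at 0, 8, 16, 24, 32 and 40 h of exposure at 37 C.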
For orientation: qHTS replaces the single test concentration by a dilution series.

Test [2] is described as follows: A CellTox Green Cytotoxicity Assay to monitor cytotoxicity in HEK293 cells - 16 hour (AID 1224888). Also: nearly all actives have a fitted effect of over 35% in size. Also: potency is read from the fitted curve at half-maximal effect. The procedure, abridged: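 Dead-cell fluorescence measured kinetically: asymmetric cyanine dye, HEK293, 600 cells/well, 5 h settle, 23 nL cpd/DMSO, 37 C, reads 0–40 h every 8 h.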
The nature of test [3]: qHTS RealTime-Glo MT Cell Viability Assay in HepG2 cells - 0 hour (AID 1224889). Also: nearly all actives have a fitted effect of over 50% in size. The procedure, abridged: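 qHTS, HepG2, 600 cells/well, RealTime-Glo (NanoLuc + prosubstrate) added with cells; 5 h preincubation; DMSO compound addition; 37 C; luminescence at 0/8/16/24/32/40 h.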
The nature of test [4]: A CellTox Green Cytotoxicity Assay to monitor cytotoxicity in HepG2 cells - 8 hour (AID 1224890). Also: nearly all actives have a fitted effect of over 45% in size. Also: potency is read from the fitted curve at half-maximal effect. The procedure, abridged: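 First, HepG2 cells (600/well) mixed with reagent were plated; second, after 5 h at 37 C they received compounds via pintool; third, fluorescence was measured at 0 h through 40 h at 8 h intervals.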
A short description of test [5]: qHTS assay to identify small molecule antagonists of the androgen receptor (AR) signaling pathway using the MDA cell line in the presence of 0.5 nM R1881 - cell viability counter screen (AID 1259242). Also: nearly all actives have a fitted effect of over 45% in size. Also: potency is read from the fitted curve at half-maximal effect. The procedure, abridged:
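qHTS format. MDA-kb2 (MMTV-luc, AR/GR responsive) + cpd + 0.5 nM R1881 final, 16 hr 37C/0% CO2 → CellTiter-Fluor 30 min → fluorescence intensity.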

Test [6] deals with Androgen receptor (Homo sapiens) (UniProt P10275). Kind of test: qHTS assay to identify small molecule antagonists of the androgen receptor (AR) signaling pathway using the MDA cell line in the presence of 0.5 nM R1881 (AID 1259243). Also: nearly all actives have a fitted effect of over 50% in size. The procedure, abridged:
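Antagonist mode quantitative HTS in MDA-kb2 MMTV-luciferase cells, agonist R1881 at 0.5 nM final, 16 hr exposure at 37C and 0% CO2, luminescent detection.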

The nature of test [7]: qHTS assay to identify small molecule HDAC inhibitors (AID 1259364).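 Also: wild-type HCT-116 cells with endogenous class I/II HDAC activity; top concentration of the series differs between compounds; nearly all actives have a fitted effect of over 45% in size.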 The procedure, abridged: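 Quantitative high-throughput format: overnight-seeded HCT-116 cells got compounds for 2 hr at 37C; HDAC-Glo I/II reagent added, 30 min RT, luminescence measured.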
Test [8] in a line: qHTS assay to identify small molecule HDAC inhibitors - cell viability counter screen (AID 1259365). Also: series mostly up to about 92 µM; nearly all actives have a fitted effect of over 50% in size. The procedure, abridged: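 Measured quantity is CellTiter-Glo luminescence from wild-type HCT-116 cells after compound incubation of 2hr at 37C, 5% CO2; reagent developed 30min at room temperature.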
Test [9] in a line: qHTS assay to identify small molecule agonists of the sonic hedgehog signaling (Shh) pathway - cell viability counter screen (AID 1259366). Also: nearly all actives have a fitted effect of over 50% in size. Also: potency is read from the fitted curve at half-maximal effect. The procedure, abridged:
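In quantitative high-throughput format, 3T3 Gli1-Luc cells were exposed to compounds for 24hr and multiplexed for viability using CellTiter-Fluor, incubated 1hr at 37C before the fluorescence read.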

The nature of test [10]: qHTS assay to identify small molecule antagonists of the sonic hedgehog signaling (Shh) pathway - cell viability counter screen (AID 1259367). Also: nearly all actives have a fitted effect of over 55% in size. Also: potency is read from the fitted curve at half-maximal effect. The procedure, abridged:
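CellTiter-Fluor signal in conditioned medium-stimulated 3T3 Gli1-Luc cells, 23 hr compound exposure, 37C.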

A short description of test [11]: qHTS assay to identify small molecule agonists of the sonic hedgehog signaling (Shh) pathway (AID 1259368; calls by dose curve;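 also: NIH/3T3-derived 3T3Gli1-Luc cells carrying a stable Gli1-driven firefly luciferase reporter; series mostly up to about 92 µM; nearly all actives have a fitted effect of over 15% in size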). The procedure, abridged: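 Quantitative high-throughput format using a Gli1-driven firefly luciferase reporter line derived from NIH/3T3 cells. After a 24 hr compound treatment at 37 C and 5% CO2, luminescence reported Gli1 response element activity.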
The nature of test [12]: qHTS assay to identify small molecule antagonists of the sonic hedgehog signaling (Shh) pathway (AID 1259369; calls by dose curve; also: nearly all actives have a fitted effect of over 45% in size; also: potency is read from the fitted curve at half-maximal effect). The procedure, abridged:
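Stable Gli1-Luc reporter NIH/3T3 clone; quantitative HTS in stimulated mode with conditioned medium. Luminescence measured after 24hr compound treatment at 37 C.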

Test [13] has as its target Estrogen receptor beta (Homo sapiens) (UniProt Q92731). Description: qHTS assay to identify small molecule agonists of the estrogen receptor beta (ER-beta) signaling pathway (AID 1259377; active = well fitted activation curve with a large enough effect in the signal ratio in the repeat runs, not every such curve was filed as active; the % refers to the signal ratio). The procedure, abridged:
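Reporter cells (HEK293T, ER-beta-UAS-bla) receive compounds or DMSO after a 6 hr pre-incubation. They then incubate 16 hr at 37C/5% CO2, and fluorescence from LiveBLAzer B/G substrate is measured after 2 hours at room temperature.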

Test [14] shares this target. Kind of test: qHTS assay to identify small molecule antagonists of the estrogen receptor beta (ER-beta) signaling pathway (AID 1259378; active = well fitted inhibition curve with a large enough effect in the signal ratio in the repeat runs, not every such curve was filed as active; the % refers to the signal ratio). The procedure, abridged:
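Antagonist mode: compounds added to beta-lactamase reporter HEK293T ER-beta-UAS cells stimulated with E2 (1nM final), 16 hr at 37C. LiveBLAzer B/G FRET substrate, 2 hours room temperature, fluorescence read-out.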

Test [15] can be described thus: qHTS assay to identify small molecule agonists of the androgen receptor (AR) signaling pathway in the presence of an antagonist - cell viability counter screen (AID 1259379). Also: nearly all actives have a fitted effect of over 25% in size. Also: potency is read from the fitted curve at half-maximal effect. The procedure, abridged:
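Nilutamide-containing (3.0uM final) MDA-kb2 cultures, 3,000 cells/well, were treated with compounds across 15 concentrations. After 16 hr at 37C with no CO2, cell viability was determined by CellTiter-Fluor fluorescence in the luciferase assay wells.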

Test [16] in a line: qHTS assay to identify small molecule agonists of the estrogen receptor beta (ER-beta) signaling pathway - cell viability counter screen (AID 1259380). Also: nearly all actives have a fitted effect of over 30% in size. Also: potency is read from the fitted curve at half-maximal effect. The procedure, abridged: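 Steps: plate ER-beta-UAS-bla HEK293T cells, rest 6 hr; add compounds in DMSO; incubate 16 hr at 37C, 5% CO2; add FRET substrate 2 hr; add CellTiter-Glo, wait 30 min at room temperature; read luminescence.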

Test [17] concerns the target Androgen receptor (Homo sapiens) (UniProt P10275). Description: qHTS assay to identify small molecule agonists of the androgen receptor (AR) signaling pathway in the presence of an antagonist (AID 1259381; calls by dose curve; also: nearly all actives have a fitted effect of over 15% in size). The procedure, abridged: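 Reporter-gene luminescence from MDA-kb2 cells exposed 16hr at 37C (0% CO2) to 15-point compound titrations with 3.0uM final nilutamide as AR antagonist.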

Test [18] has as its target Estrogen receptor (Homo sapiens) (UniProt P03372). Kind of test: qHTS assay to identify small molecule antagonists of the estrogen receptor alpha (ER-alpha) signaling pathway using the BG1 cell line in the presence of 0.1 nM 17-beta-estradiol (AID 1259244). Also: nearly all actives have a fitted effect of over 50% in size. The procedure, abridged:
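Reporter is a stably transfected luciferase under four estrogen responsive elements in VM7Luc4E2 cells expressing native full-length ER-alpha; inhibition of 0.1 nM (final) 17beta-estradiol-driven signal over 22 h is read by luminescence.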

Test [19] is described as follows: qHTS assay to identify small molecule antagonists of the estrogen receptor alpha (ER-alpha) signaling pathway using the BG1 cell line in the presence of 0.1 nM 17-beta-estradiol - cell viability counter screen (AID 1259241). Also: nearly all actives have a fitted effect of over 40% in size. Also: potency is read from the fitted curve at half-maximal effect. The procedure, abridged: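 In this screen, hormone-deprived VM7Luc4E2 cells were seeded at 4,000 per well, dosed with compound and 0.1 nM estradiol final, and incubated 22 hr at 37C and 5% CO2; fluorogenic live-cell protease signal reported viability.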

Test [20] can be described thus: qHTS assay to identify small molecule phospholipidosis (PLD) inducers (AID 1259344; active = well fitted curve in the direction sought with a large enough effect; an effect the other way counts as inactive or inconclusive). The procedure, abridged: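 Accumulated phospholipid, stained red by LipidTOX during 24 h compound treatment of HepG2 cells at 37 C, is quantified from images as pit number and intensity, normalised per cell using Hoechst-stained nuclei.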

Estrogen receptor (Homo sapiens), sequence (P03372 whole entry, looked up): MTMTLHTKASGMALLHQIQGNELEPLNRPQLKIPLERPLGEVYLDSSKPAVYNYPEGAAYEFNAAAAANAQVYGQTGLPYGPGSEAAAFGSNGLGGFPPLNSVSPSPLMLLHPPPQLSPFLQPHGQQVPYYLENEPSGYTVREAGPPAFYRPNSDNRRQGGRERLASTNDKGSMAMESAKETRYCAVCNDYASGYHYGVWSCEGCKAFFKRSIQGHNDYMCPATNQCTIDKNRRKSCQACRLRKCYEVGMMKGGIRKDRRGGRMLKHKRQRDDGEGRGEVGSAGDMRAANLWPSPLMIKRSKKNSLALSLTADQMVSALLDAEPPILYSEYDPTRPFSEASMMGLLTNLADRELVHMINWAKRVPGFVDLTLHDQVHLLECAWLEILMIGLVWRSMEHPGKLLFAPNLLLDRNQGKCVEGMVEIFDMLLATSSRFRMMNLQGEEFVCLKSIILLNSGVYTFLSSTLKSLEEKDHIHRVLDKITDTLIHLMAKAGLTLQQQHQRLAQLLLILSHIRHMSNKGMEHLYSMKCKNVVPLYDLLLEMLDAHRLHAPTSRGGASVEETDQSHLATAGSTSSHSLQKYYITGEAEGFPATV
Estrogen receptor beta (Homo sapiens), sequence (Q92731 whole entry, looked up): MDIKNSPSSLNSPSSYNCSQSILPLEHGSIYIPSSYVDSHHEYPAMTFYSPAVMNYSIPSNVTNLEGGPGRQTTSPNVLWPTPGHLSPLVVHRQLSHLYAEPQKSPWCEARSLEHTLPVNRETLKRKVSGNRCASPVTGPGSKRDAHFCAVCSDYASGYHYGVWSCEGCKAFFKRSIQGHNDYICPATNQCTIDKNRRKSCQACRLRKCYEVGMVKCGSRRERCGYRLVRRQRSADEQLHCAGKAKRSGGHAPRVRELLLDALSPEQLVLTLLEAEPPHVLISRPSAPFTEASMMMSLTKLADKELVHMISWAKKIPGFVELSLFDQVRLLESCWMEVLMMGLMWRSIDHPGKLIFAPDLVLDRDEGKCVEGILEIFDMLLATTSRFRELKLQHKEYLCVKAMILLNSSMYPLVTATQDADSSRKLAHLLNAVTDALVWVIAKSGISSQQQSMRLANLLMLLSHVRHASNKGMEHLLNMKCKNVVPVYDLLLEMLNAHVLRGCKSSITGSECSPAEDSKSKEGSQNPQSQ
Androgen receptor (Homo sapiens), sequence (P10275 whole entry, looked up): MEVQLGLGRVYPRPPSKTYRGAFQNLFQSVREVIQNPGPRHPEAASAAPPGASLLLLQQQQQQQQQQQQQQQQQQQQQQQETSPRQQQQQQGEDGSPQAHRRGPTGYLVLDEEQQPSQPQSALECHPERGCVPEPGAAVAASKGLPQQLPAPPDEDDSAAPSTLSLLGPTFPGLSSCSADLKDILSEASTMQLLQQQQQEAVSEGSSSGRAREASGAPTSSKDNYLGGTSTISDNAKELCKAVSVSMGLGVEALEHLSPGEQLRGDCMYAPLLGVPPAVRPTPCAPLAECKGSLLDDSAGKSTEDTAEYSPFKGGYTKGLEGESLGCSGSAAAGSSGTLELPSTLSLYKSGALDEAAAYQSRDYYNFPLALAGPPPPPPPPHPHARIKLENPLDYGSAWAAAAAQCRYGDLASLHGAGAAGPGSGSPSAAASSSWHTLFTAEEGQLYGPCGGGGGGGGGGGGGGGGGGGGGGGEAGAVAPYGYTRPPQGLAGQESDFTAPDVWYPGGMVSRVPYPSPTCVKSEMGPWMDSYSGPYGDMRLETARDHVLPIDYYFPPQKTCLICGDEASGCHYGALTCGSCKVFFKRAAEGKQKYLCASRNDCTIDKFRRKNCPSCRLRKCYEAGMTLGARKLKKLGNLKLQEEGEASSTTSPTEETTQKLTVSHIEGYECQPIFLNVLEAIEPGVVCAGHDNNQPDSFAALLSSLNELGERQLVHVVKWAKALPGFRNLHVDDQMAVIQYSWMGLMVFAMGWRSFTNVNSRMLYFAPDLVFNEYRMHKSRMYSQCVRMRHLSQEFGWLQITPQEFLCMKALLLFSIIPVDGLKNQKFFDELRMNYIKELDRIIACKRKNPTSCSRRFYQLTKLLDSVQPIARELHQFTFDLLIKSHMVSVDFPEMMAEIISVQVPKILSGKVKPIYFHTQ

For `C=CC(C)(C)O`, the Potency entry in [1], in test [2], in [3], in test [4], in test [5] and in test [6] was “inactive” in each case. Besides, the Potency entry in test [7], in test [8], in test [9], in test [10], in test [11] and in test [12] was “inactive” throughout. The Potency result in test [14], in test [15], in [16] and in test [17] was “inactive” throughout. Moreover, the call in [13] was inactive.
Turning to `O=C1OC(O)C(C(Cl)Cl)=C1Cl` (stereo not drawn), the Potency entry in test [1], in test [2], in test [3], in test [4], in test [5] and in test [18] was “inactive” in each case. The Potency entry in test [7] and in test [8] was “inactive” in each case. The Potency was 44.6 µM (active) in test [9], 25.1 µM (active) in [10], 5 µM (active) in [12] and 19.9 µM (active) in [16]. In [13], the compound was called inactive.
Consider `C=Cc1ccncc1`, for which the Potency result in [1], in test [2], in [3], in [4], in test [5] and in test [6] was “inactive” each time. The Potency result in test [7], in [8], in [9], in [10], in test [11] and in [12] was “inactive” each time. The Potency entry in test [16] and in test [17] was “inactive” each time.
Turning to `CCCCCN=C(N)N/N=C/c1c[nH]c2ccc(OC)cc12`, the Potency in test [1] is 8.49 µM (active); in test [2], 7.56 µM (active); in [4], 10.7 µM (active); in test [19], 29.8 µM (active); in [5], 13.3 µM (active); in test [9], 8.41 µM (active). Moreover, the Potency in test [10] was 13.3 µM (active); in test [12], 1.68 µM (active); in [15], 13.3 µM (active). Besides, the Potency result in test [20], in [7] and in test [11] was “inactive” throughout.
On to `CC(C=O)c1ccccc1` (stereo not drawn), for which the Potency entry in test [1], in test [2], in test [4], in test [19], in test [5] and in [6] was “inactive” each time. The Potency result in [18], in test [7], in [8], in [9], in test [10] and in test [11] was “inactive” throughout. Besides, the Potency entry in test [12], in [14], in test [15], in [16] and in test [17] was “inactive” throughout. Also, the call in [13] was inactive.
`CO[Si](OC)(c1ccccc1)c1ccccc1`: the Potency entry in test [1], in [2], in test [3], in test [4], in test [5] and in test [7] was “inactive” each time. For the same compound, the Potency entry in test [8], in test [11], in test [14] and in test [16] was “inactive” in each case. The Potency in test [10] was 43.3 µM (active); in test [12], 21.7 µM (active).
With `Nc1cccnc1N`, the Potency entry in [1], in [2], in [3], in test [4], in [5] and in test [18] was “inactive” each time. In addition, the Potency entry in [7], in [8] and in test [11] was “inactive” throughout.
`CC/C=C(\C)C=O`: the Potency entry in test [1], in [2], in test [4], in [19], in test [5] and in [18] was “inactive” throughout. The Potency entry in test [7], in test [8], in test [9], in [10], in test [11] and in test [12] was “inactive” throughout. In test [15], the Potency result is “inactive”.
